Assay [1] deals with XIP peptide (Xip251-270) binding. The assay can be described thus: small-molecule binders of XIP peptide, primary screen, biochemical, small-molecule microarray, fluorescence 635/667 nm, 0.1 µg/mL protein (AID 1182). The note with it: fluorescent protein binding, 635 nm, higher = more signal, called active from +8 up or from −8 down.
A further assay concerns XIP peptide (Xip251-270). Put plainly: small-molecule binders of XIP peptide, primary screen, biochemical, small-molecule microarray, fluorescence 635/667 nm, 0.5 µg/mL protein (AID 1183). The conditions noted are these: small-molecule microarray binding, fluorescence 635 nm; higher = more signal.
Assay [2] is described as follows: Plasmodium falciparum growth inhibition, primary screen, strain 3D7, DAPI fluorescence, 100 nL (AID 1184).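 Also: parasites grown inside human red blood cells in medium with human serum.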 The note with it: P. falciparum 3D7 growth, 3 d, higher = more signal.
Assay [3] concerns the target Homeobox protein Hox-A13 (Mus musculus) (UniProt Q62424). Put plainly: inhibitors of HoxA13-DNA binding, primary screen, biochemical, fluorescence polarization, labeled oligonucleotide (AID 1185). The conditions noted are these: 15 min, higher = more signal, called active from +8 up or from −8 down.
A short description of assay [4]: inhibitors of hydroxyurea-induced Chk1 phosphorylation, primary screen, imaging, HeLa, phospho-Chk1 antibody, percent positive cells (AID 1186). The note with it: hydroxyurea-induced phospho-Chk1 immunofluorescence imaging, higher = more signal.
Assay [5] is described as follows: inhibitors of hydroxyurea-induced Chk1 phosphorylation, primary screen, imaging, HeLa, phospho-Chk1 nuclear intensity (AID 1187). The note with it: hydroxyurea-induced phospho-Chk1 immunofluorescence imaging, higher = more signal.

Activity calls are given as the source filed them. Unless noted, no rule for the calls is given here.

Homeobox protein Hox-A13 (Mus musculus), sequence (Q62424 whole entry, looked up): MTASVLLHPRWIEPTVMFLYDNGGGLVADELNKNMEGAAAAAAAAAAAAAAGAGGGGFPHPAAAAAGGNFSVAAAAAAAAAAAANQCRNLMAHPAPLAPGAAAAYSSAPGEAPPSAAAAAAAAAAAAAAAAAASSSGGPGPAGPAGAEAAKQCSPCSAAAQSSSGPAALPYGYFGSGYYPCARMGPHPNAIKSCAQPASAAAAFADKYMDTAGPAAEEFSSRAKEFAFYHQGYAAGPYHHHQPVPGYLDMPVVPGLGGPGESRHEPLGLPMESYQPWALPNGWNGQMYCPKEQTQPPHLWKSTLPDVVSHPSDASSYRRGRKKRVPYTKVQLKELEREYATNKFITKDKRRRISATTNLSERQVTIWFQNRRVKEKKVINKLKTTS

On to `CCOC(=O)C1=C[C@@H](C(C)(C)C)N(S(=O)(=O)c2ccc(C)cc2)[C@H]1c1ccccc1`, for which the composite z-score was 0.19 (inactive) in assay [1] and 0.311 in the assay with XIP peptide (Xip251-270). Besides, the z-score in assay [2] was -2.01; in assay [3], -0.661 (inactive); in assay [4], 0.327 (inactive); in assay [5] it was -0.0853 (inactive).

For `C=CCC(OC(C)=O)[C@@H]1[C@@H](N(Cc2cccc3ccccc23)C(=O)Cc2ccc(F)cc2)c2cc(OCCCO)ccc2N1C(=O)c1ccc(-c2ccccc2)cc1` (some centres not stated), the composite z-score in assay [1] is -1.31 (inactive); in the assay with XIP peptide (Xip251-270), -1.14. The z-score in assay [2] was -1.69; in assay [3], -1.09 (inactive); in assay [4] it was 0.19 (inactive); in assay [5], -0.39 (inactive).

As to `COCCOC(=O)N1C(=O)[C@@]2(c3cc(C#CCC(C(=O)OC)C(=O)OC)ccc31)[C@H](c1ccc(OCCO)cc1)N1[C@H](c3ccccc3)[C@H](c3ccccc3)OC(=O)[C@H]1[C@@H]2C(=O)Nc1nc2ccccc2s1`, the figures for the composite z-score (in assay [1]; in the assay on XIP peptide (Xip251-270)) were 0.0047 (inactive) and 0.59, respectively. Also, the z-score is -0.512 in assay [2], 2.1 (inactive) in assay [3], -0.365 (inactive) in assay [4] and -0.632 (inactive) in assay [5].

Take `COCCOC(=O)N1C(=O)[C@@]2(c3cc(C#CCNC(N)=O)ccc31)[C@H](c1ccc(O)cc1)N1[C@H](c3ccccc3)[C@H](c3ccccc3)OC(=O)[C@H]1[C@@H]2C(=O)N1CCN(c2ncccn2)CC1`: the composite z-score in assay [1] is 0.237 (inactive); in the assay on XIP peptide (Xip251-270), 0.796. For the same molecule, the z-score in assay [2] was -1.71; in assay [3], 0.0468 (inactive); in assay [4], -0.11 (inactive); in assay [5], -0.184 (inactive).

Turning to `COc1ccc([Si](C)(C)[C@H]2[C@H](CCO)O[C@@]3(C(=O)N(Cc4ccccc4)c4ccc(N5C(=O)c6ccccc6Oc6ccccc65)cc43)[C@@H]2C)cc1`, the composite z-score in assay [1] was 0.823 (inactive); in the assay with XIP peptide (Xip251-270) it was 0.601. In addition, the z-score was -1.75 in assay [2], -1.76 (inactive) in assay [3], 0.564 (inactive) in assay [4] and -0.608 (inactive) in assay [5].

As for `Cc1cccc([C@H]2C[C@H]3C(I)=C[C@@H]2C(=O)[C@]32CO2)c1`, the results for the composite z-score (in assay [1]; in the assay with XIP peptide (Xip251-270)) were 0.162 (inactive) and -0.452, respectively. Also, the z-score was 1.22 in assay [2], -1.53 (inactive) in assay [3], -0.33 (inactive) in assay [4] and -0.466 (inactive) in assay [5].

Consider `CCN(CC)c1ccc(N2CC=CC34O[C@@H]5/C=C\CCC(C)OC(=O)C5[C@H]3C(=O)N(C(C)CO)[C@@H]4C2=O)cc1` (some centres not stated), for which the figures for the composite z-score (in assay [1]; in the assay with XIP peptide (Xip251-270)) were -0.187 (inactive) and 0.56, respectively. Further, the z-score in assay [2] is 0.2; in assay [3], -5.38 (inactive); in assay [4] it was -0.713 (inactive); in assay [5], -0.257 (inactive).

Consider `C=CCNC(=O)[C@H]1[C@@H]2C(=O)O[C@@H](c3ccccc3)[C@@H](c3ccccc3)N2[C@@H](c2ccc(OCCO)cc2)[C@]12C(=O)N(C(=O)OCCOC)c1ccc(C#Cc3ccc(OC)cc3)cc12`, for which the composite z-score in assay [1] was 0.0294 (inactive); in the assay with XIP peptide (Xip251-270), 0.719. In addition, the z-score was -2.38 in assay [2], 4.25 (inactive) in assay [3], -0.499 (inactive) in assay [4] and -0.744 (inactive) in assay [5].

For the molecule `COc1cc(NN2C(C(O)c3ccc(I)cc3)C=CC3C(=O)N(c4ccccc4)C(=O)C32)cc(OC)c1OC` (configuration not stated), the composite z-score was 0.204 (inactive) in assay [1] and 0.816 with XIP peptide (Xip251-270). Further, the z-score in assay [2] is -0.908; in assay [3], -4.54 (inactive); in assay [4] it was 0.505 (inactive); in assay [5], 0.241 (inactive).

Turning to `C=CC1c2cc(O)c(OC)cc2CCN1Cc1ccc([N+](=O)[O-])o1` (configuration not stated), the values for the composite z-score (in assay [1]; in the assay on XIP peptide (Xip251-270)) were 0.835 (inactive) and 0.905, respectively. Further, the z-score is -0.83 in assay [2], -4.18 (inactive) in assay [3], -0.131 (inactive) in assay [4] and 0.406 (inactive) in assay [5].

`Cc1ccccc1C(O)C1C=CC2C(=O)N(c3ccccc3)C(=O)C2N1Nc1ccc([N+](=O)[O-])cc1` (configuration not stated): the composite z-score in assay [1] was 1.61 (inactive); with XIP peptide (Xip251-270) it was 0.618. In addition, the z-score is -0.42 in assay [2], -3.91 (inactive) in assay [3], -0.0666 (inactive) in assay [4] and -0.614 (inactive) in assay [5].

Regarding `O=C(O)[C@@H]1C[C@@H]2C(=O)N3CCC[C@H]3C(=O)N2[C@@H]1c1cccc(OCCO)c1`, the results for the composite z-score (in assay [1]; with XIP peptide (Xip251-270)) were 2 (inactive) and 0.932, respectively. Moreover, the z-score was -0.382 in assay [2], -2.19 (inactive) in assay [3], 0.299 (inactive) in assay [4] and -0.0384 (inactive) in assay [5].

In the case of `[N-]=[N+]=NCc1ccccc1[C@@H]1OC(c2ccc(OCCCO)cc2)=N[C@]1(Cc1ccccc1N=[N+]=[N-])C(=O)N1CCCCC1`, the figures for the composite z-score (in assay [1]; in the assay on XIP peptide (Xip251-270)) were 0.111 (inactive) and 0.724, respectively. The z-score in assay [2] was -2.16; in assay [3], -1.44 (inactive); in assay [4], -0.234 (inactive); in assay [5] it was -0.0332 (inactive).

Turning to `COCCCNC(=O)[C@@]1(Sc2ccc(C)cc2)CC(=O)N(C(C)C)[C@@H]1c1ccc(CO)cc1I`, the composite z-score in assay [1] is 0.287 (inactive); in the assay with XIP peptide (Xip251-270), 0.609. Further, the z-score in assay [2] is -1.63; in assay [3] it was -4.13 (inactive); in assay [4], 0.121 (inactive); in assay [5] it was 0.579 (inactive).

Turning to `CCCCC(=O)N(CCN1CCOCC1)[C@@H]1CC(C(=O)NCCO)=C[C@H](Oc2c(I)cc(CO)cc2OC)[C@H]1O`, the values for the composite z-score (in assay [1]; in the assay with XIP peptide (Xip251-270)) were 0.763 (inactive) and 0.918, respectively. The z-score in assay [2] is -0.0342; in assay [3], -4.26 (inactive); in assay [4] it was -0.686 (inactive); in assay [5], -0.31 (inactive).

As for `COCCOC(=O)N1C(=O)[C@@]2(c3cc(C#CCNC(N)=O)ccc31)[C@H](c1ccc(O)cc1)N1[C@H](c3ccccc3)[C@H](c3ccccc3)OC(=O)[C@H]1[C@@H]2C(N)=O`, the composite z-score in assay [1] is -0.256 (inactive); in the assay on XIP peptide (Xip251-270), 0.124. The z-score in assay [2] is 0.228; in assay [3], -0.531 (inactive); in assay [4], -0.0933 (inactive); in assay [5] it was -0.0072 (inactive).

In the case of `COC(=O)C1=CC(CCCO)=CC(c2ccc(CN3CCCC3)cc2)N(Cc2cc3c(cc2Br)OCO3)C=C1C(=O)OC` (configuration not stated), the figures for the composite z-score (in assay [1]; in the assay with XIP peptide (Xip251-270)) were 2.27 (inactive) and 0.727, respectively. The z-score in assay [2] is -1.41; in assay [3], -3.44 (inactive); in assay [4], 0.119 (inactive); in assay [5] it was 0.656 (inactive).
